# Assay outcomes as filed in PubChem.
# PHOSPHO1 inh – inhibitors of human PHOSPHO1 phosphatase. Q8TCT1. recombinant PHOSPHO1, absorbance phosphatase assay. inhibition, % at 13.3 µM. hit rate 1.1% among 290,000; in the data active means inhibition above about 60%
# CHT block – inhibitors of human choline transporter CHT; Q9GZV3; CHT-expressing cells, membrane potential dye, choline response; active compounds read low; B-score at 10 µM; hit rate 0.86% among 310,000; AID 488975;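 active means B-score over 3 SD under the library average, and starting fluorescence ratio not unusually high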;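 further: choline stimulus applied at its EC90 after an EC20 pre-addition; B-score computed on integrated fluorescence ratio after choline addition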
# Target sequence (Q9GZV3 whole entry, looked up): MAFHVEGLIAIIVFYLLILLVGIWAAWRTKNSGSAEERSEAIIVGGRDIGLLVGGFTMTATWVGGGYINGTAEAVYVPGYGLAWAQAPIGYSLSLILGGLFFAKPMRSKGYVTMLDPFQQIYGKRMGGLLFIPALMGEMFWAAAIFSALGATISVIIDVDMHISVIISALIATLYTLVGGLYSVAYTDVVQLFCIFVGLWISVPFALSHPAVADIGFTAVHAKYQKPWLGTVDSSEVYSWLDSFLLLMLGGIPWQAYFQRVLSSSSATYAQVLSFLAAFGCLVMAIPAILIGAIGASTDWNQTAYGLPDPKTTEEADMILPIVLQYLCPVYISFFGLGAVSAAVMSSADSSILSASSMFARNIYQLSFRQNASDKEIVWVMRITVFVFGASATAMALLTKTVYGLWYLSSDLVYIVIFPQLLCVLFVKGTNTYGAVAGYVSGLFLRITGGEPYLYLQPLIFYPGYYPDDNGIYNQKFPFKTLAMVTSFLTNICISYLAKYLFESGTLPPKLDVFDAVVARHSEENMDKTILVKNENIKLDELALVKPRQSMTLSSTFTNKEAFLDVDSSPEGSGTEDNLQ
# CHT PAM – human CHT allosteric activation; B-score at 10 µM; CHT-expressing cells, membrane potential dye, choline EC20; active compounds read high; LV-AA mutant CHT in HEK293 cells; Q9GZV3; hit rate 0.49% among 310,000;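 active means initial fluorescence not abnormally high and integrated response B-score, plate-corrected, over 3 SD above library mean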
# ANO1 activ – mouse TMEM16A channel activation, primary screen | Q8BHY3 | HEK293 TMEM16A/YFP-H148Q/I152L, iodide quench fluorescence; active compounds read low | B-score at 10 µM | hit rate 0.3% among 340,000;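 active means fluorescence-ratio B-score plate-corrected deviation score at least 3 library SD below zero, with starting fluorescence score within 5 deviations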;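 further: channel opened by trigger with iodide after compound preincubation; score built on the fluorescence ratio of max minus min over baseline; more negative score means more quench and so TMEM16A activation or potentiation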
# ANO1 block – blocks the mouse calcium-activated chloride channel TMEM16A; AID 588511; hit rate 1.2% among 310,000; normalized B-score (activity score, 25-100; higher = stronger inhibition) at 10 µM; Q8BHY3; HEK293 TMEM16A/YFP iodide influx fluorescence, ionomycin;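 active means ratio plate-corrected score three or more library SD toward inhibition, starting fluorescence score within five deviations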;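 further: score derived from kinetic fluorescence span divided by baseline fluorescence per well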
# HDAC3 inhib – inhibitors of human histone deacetylase 3. recombinant HDAC3, fluorogenic peptide/trypsin coupled, fluorescence. inhibition, % at 8.3 µM. O15379. hit rate 0.15% among 320,000; in the data active means inhibition above about 26%, passing the limit was not always enough
# CHT activ conf – human CHT activation, confirmatory screen; shares compounds with CHT PAM; AID 504833; activation, % at 10 µM; hit rate 91% among 2,500; CHT-expressing cells, membrane potential dye fluorescence (FDSS); % of choline EC20–EC90 response window; HEK293 expressing CHT LV-AA mutant; choline added at its EC20;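 active means primary screen active, with duplicate mean activation above negative control mean plus 3 SD, cut at about 11% in these data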
# HEK293 MP dye – CHT activator counter-screen hit in parental HEK293 cells | membrane potential dye fluorescence (FDSS); measured after EC20 choline addition | ratio readout change at 10 µM, hits read low | shares compounds with CHT PAM | hit rate 62% among 2,500 | AID 623908;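 active means duplicate-averaged ratio beyond 3 SD from buffer wells, up or down, though filed actives are nearly all decreases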
# * marks the source's active call; other numbers are inactive results; i = inactive; x = not tested or not shown. A selection: hits, their analogues and other compounds. The true share with any hit is near 3.2%.
SMILES,PHOSPHO1 inh,CHT block,CHT PAM,ANO1 activ,ANO1 block,HDAC3 inhib,CHT activ conf,HEK293 MP dye
CC(C)(C)OC(=O)NCCCCCc1nnc(SCc2cccc(F)c2)o1,24,i,8.3*,i,25*,1,-2,i
CC(Oc1ccccc1)C(=O)N1CCC2(CC1)Oc1ccc(Cl)cc1C(=O)C21CC(c2ccccc2)=NO1 (centres undefined),x,i,i,x,i,10,x,x
Oc1ccccc1Cn1nnc2ccccc21,x,i,i,i,i,-7,x,x
CCOC(=O)c1c(C)n(-c2ccccc2)c2ccc(OCCN(C)C)cc12,19,i,i,i,i,-1,31*,i
O=[N+]([O-])c1cc(/C=N/Nc2nc(N3CCCCC3)nc(N3CCCCC3)n2)ccc1O,-5,i,i,i,i,9,x,x
CC(=O)Nc1cccc(NCC(=O)Nc2cc(S(=O)(=O)N3CCCCC3)ccc2Cl)c1,x,x,x,i,x,-6,x,x
CCN1CCN(c2nc3c(C)cccn3c(=O)c2C=C(C#N)C#N)CC1,31,i,7.3*,i,i,-1,50*,-61*
NC(=O)c1cccc(NC(=O)CCCCC(=O)Nc2cccc(C(N)=O)c2)c1,22,i,i,i,i,4,x,x
COc1ccc(CCN(Cc2cc3cc(C)c(C)cc3nc2Cl)C(=O)C2CC2)cc1,-3,i,9.2*,i,i,-2,-4,i
CCN(CC)CCNC(=O)c1cc2c(=O)n(C)c3ccccc3c2n1C,-11,i,i,i,i,-15,x,x
O=C(O)CCCCCCCCc1cn(CC2CCCCC2)nn1,10,i,i,i,i,2,x,x
O=S(=O)(Nc1cc(S(=O)(=O)N2CCOCC2)ccc1N1CCOCC1)c1ccc2c(c1)OCCO2,27,i,i,i,i,13,x,x
Cc1ccc(Nc2ccc(C(=O)O)cc2[N+](=O)[O-])cc1,27,i,i,i,i,6,x,x
COc1ccc(N(CC(=O)Nc2cccc(C)c2C)S(=O)(=O)c2c(C)n[nH]c2C)cc1,18,i,i,i,i,4,x,x
Cn1c(C(=O)NC2CC2)cc2c(=O)n(C)c3ccccc3c21,-2,i,i,i,i,0,36*,-30*
CC(=O)N=c1c(C#N)cc2c(=O)n3cccc(C)c3nc2n1CCCOC(C)C,15,i,i,i,i,-128,44*,-45*
COc1cc(OC)c(-c2nc(-c3ccncc3)no2)cc1OC,40,i,i,i,i,4,45*,-43*
O=C(CSc1nc2ccccc2c(=O)n1-c1ccc(Cl)cc1)N/N=C/C=C/c1ccccc1[N+](=O)[O-],-4,i,7.7*,i,i,-6,13*,i
COc1ccc(C(=O)Nc2ccccc2C(=O)NCCN2CCOCC2)cc1OC,33,i,i,i,i,-6,x,x
COc1ccc2occ(C(=O)c3coc4ccc(O)c(CN(C)C)c34)c2c1,7,i,7.6*,i,i,-5,32*,-36*
Cc1cccn2c(=O)c3cc(C#N)c(=NC(=O)c4cccs4)n(CCCOC(C)C)c3nc12,-28,i,i,i,i,-59,x,x
CCc1ccc(Nc2n[n+](-c3ccccc3)c(-c3ccc(SC)cc3)s2)cc1,-41,i,11*,i,i,12,26*,i
O=C(c1nn(Cc2ccccc2)c(=O)c2ccccc12)N1CCN(c2ccccn2)CC1,3,i,7.6*,i,i,-10,26*,i
CC(=NCCCn1ccnc1)C1=C(O)c2ccccc2C1=O,56,i,i,i,i,5,29*,-38*
